The text below walks through data of PubChem BioAssay.

The list shows a part of the results. Calls of active or inactive are those of the source. Unless noted, how the calls were made is not given here.

Assay [1] deals with Regulator of G-protein signaling 16 (Homo sapiens) (UniProt O15492). Description: modulators of RGS–Galpha-o binding, primary screen, biochemical, multiplexed beads, flow cytometry, RGS4/7/8/16/19 (AID 1504).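 Further: fluorescently labeled Galpha-o bound to GDP with aluminium fluoride binding biotinylated RGS beads.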 The settings on record: multiplexed bead flow cytometry, measured here: RGS16 interaction, at 10 µM.
For assay [2], the target named is Regulator of G-protein signaling 19 (Homo sapiens) (UniProt P49795). The assay is described as above. The settings on record: multiplexed bead flow cytometry, measured here: RGS19 interaction, at 10 µM. Background: A flow cytometer gives signals particle by particle.
Assay [3] concerns the target Regulator of G-protein signaling 4 (Homo sapiens) + Guanine nucleotide-binding protein G(o) subunit alpha (Homo sapiens) (UniProt P49798+P09471). The description is as above. The settings on record: multiplexed bead flow cytometry, at 10 µM.
For assay [4], the target named is Regulator of G-protein signaling 7 (Homo sapiens) (UniProt P49802). Described as above. The settings on record: multiplexed bead flow cytometry, measured here: RGS7 interaction, at 10 µM.
Assay [5] addresses Regulator of G-protein signaling 8 (Homo sapiens) (UniProt P57771). Described as above. The settings on record: multiplexed bead flow cytometry, measured here: RGS8 interaction, at 10 µM.
Assay [6] in a line: disruption of biotin probe capture by avidin, counter-screen for RGS protein interaction modulators, biochemical, flow cytometry, bead-based (AID 1783;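 active means inhibition above 50%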;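 further: median green fluorescence of gated singlet beads compared with DMSO control wells; 0% = DMSO wells and 100% = complete loss of bead fluorescence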). The settings on record: streptavidin beads, fluorescein-biotin binding; at 10 µM, stronger effect = higher value.
Assay [7] deals with Guanine nucleotide-binding protein G(o) subunit alpha (Homo sapiens) (UniProt P09471). Description: RGS8-Galphao binding modulators, confirmation, biochemical, multiplexed bead flow cytometry, single concentration (AID 1836; in the data active means binding response below about 72% or above about 130%; inactive means in between;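 further: Galphao activated as GDP AlF4 complex before binding bead RGS8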). The settings on record: bead-based flow cytometry RGS8-Galphao binding, fluorescence; at 10 µM; actives lie on both sides.
For assay [8] the target is unchanged. The assay is described as follows: RGS7-Galphao binding modulators, confirmation, biochemical, multiplexed bead flow cytometry, single concentration (AID 1837; in the data active means response below about 75% or above about 130%; inactive means in between;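 further: fluorescent Galphao activated with GDP and aluminum fluoride binding bead-coupled RGS7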). The settings on record: bead-based flow cytometry RGS7-Galphao binding; at 10 µM; actives lie on both sides.
The target in assay [9] is Regulator of G-protein signaling 16 (Homo sapiens) + Guanine nucleotide-binding protein G(o) subunit alpha (Homo sapiens) (UniProt O15492+P09471). Description: modulators of RGS16-Galphao protein binding, confirmation, biochemical, single concentration, multiplexed bead flow cytometry (AID 1838; in the data active means response below about 74% or above about 130%; inactive means in between;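 further: Galphao activated as the GDP aluminium fluoride complex binding bead-coupled RGS16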). The settings on record: bead-based flow cytometry, at 10 µM, actives lie on both sides.

The target in assay [10] is Guanine nucleotide-binding protein G(o) subunit alpha (Homo sapiens) (UniProt P09471). Description: modulators of RGS4-Galphao protein binding, confirmation, biochemical, single concentration, multiplexed bead flow cytometry (AID 1840; in the data active means binding response below about 74% or above about 130%; inactive means in between). The settings on record: at 10 µM, actives lie on both sides.
Assay [11] addresses Guanine nucleotide-binding protein G(o) subunit alpha (Homo sapiens) + Regulator of G-protein signaling 19 (Homo sapiens) (UniProt P09471+P49795). The assay is described as follows: regulators of RGS19-Galphao binding, confirmation, biochemical, single point, multiplexed bead flow cytometry (AID 1841; in the data active means response below about 50% or above about 160%; inactive means in between;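 further: 100% = no compound control and 0% = blank background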). The settings on record: bead-based flow cytometry RGS19-Galphao binding; at 10 µM; actives lie on both sides.

Assay [12] deals with Ras-related C3 botulinum toxin substrate 1 (Homo sapiens) (UniProt P63000). Description: wildtype Rac1 GTP binding inhibitors, dose response, biochemical, multiplex bead flow cytometry (AID 1340;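 active means dose curve with midpoint inside tested range, moderate steepness, plateau gap beyond fit error, low compound glow and bead-link interference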). The settings on record: GST-Rac1 beads, Bodipy-FL-GTP binding; at 100 µM (top of the series) unless noted.

Chain of Guanine nucleotide-binding protein G(o) subunit alpha (Homo sapiens) (P09471 whole entry, looked up): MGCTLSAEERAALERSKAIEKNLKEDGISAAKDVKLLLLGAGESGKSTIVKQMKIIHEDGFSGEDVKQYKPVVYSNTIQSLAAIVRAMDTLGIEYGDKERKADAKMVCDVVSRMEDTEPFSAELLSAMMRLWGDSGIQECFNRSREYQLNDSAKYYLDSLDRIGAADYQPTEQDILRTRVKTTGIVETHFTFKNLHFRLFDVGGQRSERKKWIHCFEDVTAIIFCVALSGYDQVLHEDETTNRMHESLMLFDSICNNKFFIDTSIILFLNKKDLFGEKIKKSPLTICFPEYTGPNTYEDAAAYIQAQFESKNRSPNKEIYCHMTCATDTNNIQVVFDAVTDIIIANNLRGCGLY
Chain of Regulator of G-protein signaling 4 (Homo sapiens) + Guanine nucleotide-binding protein G(o) subunit alpha (Homo sapiens) (P09471 whole entry, looked up): as above
Chain of Regulator of G-protein signaling 4 (Homo sapiens) + Guanine nucleotide-binding protein G(o) subunit alpha (Homo sapiens) (P49798 whole entry, looked up): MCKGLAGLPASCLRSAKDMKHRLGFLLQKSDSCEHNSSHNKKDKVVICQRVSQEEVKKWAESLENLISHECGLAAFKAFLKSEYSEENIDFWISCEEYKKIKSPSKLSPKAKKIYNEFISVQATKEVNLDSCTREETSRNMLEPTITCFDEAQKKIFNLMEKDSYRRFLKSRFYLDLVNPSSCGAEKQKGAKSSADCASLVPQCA
Chain of Guanine nucleotide-binding protein G(o) subunit alpha (Homo sapiens) + Regulator of G-protein signaling 19 (Homo sapiens) (P09471 whole entry, looked up): as the sequence (P09471 whole entry, looked up) above
Chain of Guanine nucleotide-binding protein G(o) subunit alpha (Homo sapiens) + Regulator of G-protein signaling 19 (Homo sapiens) (P49795 whole entry, looked up): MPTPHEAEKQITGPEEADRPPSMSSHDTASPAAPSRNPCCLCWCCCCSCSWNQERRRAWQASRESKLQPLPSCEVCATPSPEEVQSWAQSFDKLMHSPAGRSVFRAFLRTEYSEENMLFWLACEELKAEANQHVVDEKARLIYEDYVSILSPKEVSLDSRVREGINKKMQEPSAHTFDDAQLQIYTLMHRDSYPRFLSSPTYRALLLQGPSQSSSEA
Chain of Regulator of G-protein signaling 16 (Homo sapiens) + Guanine nucleotide-binding protein G(o) subunit alpha (Homo sapiens) (O15492 whole entry, looked up): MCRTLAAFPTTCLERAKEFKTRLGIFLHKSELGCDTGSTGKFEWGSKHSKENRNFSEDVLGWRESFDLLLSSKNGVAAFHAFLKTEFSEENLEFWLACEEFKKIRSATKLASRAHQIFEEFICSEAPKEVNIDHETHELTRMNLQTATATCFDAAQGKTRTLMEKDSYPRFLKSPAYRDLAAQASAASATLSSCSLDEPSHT
Chain of Regulator of G-protein signaling 16 (Homo sapiens) + Guanine nucleotide-binding protein G(o) subunit alpha (Homo sapiens) (P09471 whole entry, looked up): as the sequence (P09471 whole entry, looked up) above

For the molecule `CN(CC(=O)NC1CCCCC1)S(=O)(=O)c1cccc2cccnc12`, the RGS16–Galpha-o binding response in [1] amounted to 94.7%. The RGS19–Galpha-o binding response in assay [2] amounted to 114%. Besides, the RGS4–Galpha-o binding response in assay [3] was 110% (active). In assay [4], the RGS7–Galpha-o binding response amounted to 241%. For the same molecule, in [5], the RGS8–Galpha-o binding response came to 89.3%.
Regarding `CCOC(=O)c1oc2c(CN3CCN(C)CC3)c(O)ccc2c(=O)c1-c1ccc(Br)cc1`, the RGS16–Galpha-o binding response in assay [1] amounted to 142%. Moreover, the RGS19–Galpha-o binding response in [2] was 79.7%. Moreover, the RGS4–Galpha-o binding response in assay [3] is 132% (active). For the same molecule, in [4], the RGS7–Galpha-o binding response stood at 318%. The same molecule returned an RGS8–Galpha-o binding response in [5] of 107%. The inhibition (commonly the relative decrease from the control value, in per cent) in assay [6] is -0.6% (inactive). For the same molecule, the results for the binding response (% of control) in assay [7] and in assay [10] were 97.5% (inactive) and 96.9% (inactive), respectively. The response (percent of control binding) is 95.5% (inactive) in assay [8] and 92.8% (inactive) in [11]. In assay [9], the response (% of control binding) is 98.4% (inactive).
With `CC(C)(C)NC(=O)c1cccc(NC(=O)Cc2ccc(Br)cc2)c1`, the RGS16–Galpha-o binding response in [1] is -3.28%. Moreover, the RGS19–Galpha-o binding response in [2] was found to be 121%. Also, the RGS4–Galpha-o binding response in assay [3] was 79.3% (active). Also, the RGS7–Galpha-o binding response in [4] worked out at 76.6%. The molecule further showed an RGS8–Galpha-o binding response in [5] of 70.2%. The inhibition in assay [6] was 1% (inactive). The binding response (% of control) in [7] is 103% (inactive); in assay [10], 100% (inactive). The response (percent of control binding) in assay [8] was 100% (inactive); in assay [11], 115% (inactive). Further, the response (% of control binding) in assay [9] was 99.4% (inactive).
Consider `CCOC(=O)c1c(NC(=O)N/N=C/c2ccccc2OCC)sc(C(C)=O)c1C`, for which the GTP binding signal, raw median fluorescence (lower = inhibition) (MCF (arbitrary fluorescence units)) in assay [12] came to 238.
In the case of `CN(C)CCN=c1cc(-c2ccccc2)oc2ccc(Cl)cc12`, the RGS16–Galpha-o binding response in assay [1] is 103%. The RGS19–Galpha-o binding response in assay [2] was determined as 95.4%. Also, the RGS4–Galpha-o binding response in assay [3] was 110% (active). Also, the RGS7–Galpha-o binding response in [4] was determined as 155%. In assay [5], the RGS8–Galpha-o binding response came out at 102%. Moreover, in assay [6], the inhibition is -3.8% (inactive). The binding response (% of control) in assay [7] and in assay [10] was 107% (inactive) in each case. For the same molecule, the response (percent of control binding) in [8] was 111% (inactive); in assay [11], 108% (inactive). Further, the response (% of control binding) in assay [9] was 113% (inactive).
Take `O=[N+]([O-])C(=c1ccc2c(c1)N1C3=C(CCCC3)CC3CCCCC31N=2)[N+](=O)[O-]` (stereo unspecified): the RGS16–Galpha-o binding response in [1] stood at 20.9%. The RGS19–Galpha-o binding response in assay [2] came to 357%. Besides, the RGS4–Galpha-o binding response in assay [3] is 80.6% (active). The RGS7–Galpha-o binding response in assay [4] is -195%. In assay [5], this molecule registered an RGS8–Galpha-o binding response of 43.8%.
As for `CCn1cc(C(=O)OCC(=O)c2cc(C)n(-c3ccc(OC(F)F)cc3)c2C)c(=O)c2ccc(C)nc21`, the GTP binding signal, raw median fluorescence (lower = inhibition) (MCF (arbitrary fluorescence units)) in assay [12] was determined as 148.
With `O=C1CCC(=O)N(O)CCCCCNC(=O)CCC(=O)N(O)CCCCCNC(=O)CCC(=O)N(O)CCCCCN1`, the RGS16–Galpha-o binding response in [1] stood at 40.8%. Moreover, the RGS19–Galpha-o binding response in [2] was determined as 4280%. For the same molecule, in assay [3], the RGS4–Galpha-o binding response was 52.2% (active). In addition, in assay [4], the RGS7–Galpha-o binding response was -117%. In [5], this molecule came in with an RGS8–Galpha-o binding response of 55.9%. Moreover, in assay [6], the inhibition is -0.3% (inactive). Besides, the binding response (% of control) in [7] was 53.5% (active); in assay [10], 61.5% (active). The response (percent of control binding) in assay [8] was 59.4% (active); in [11], 62.2% (inactive). Moreover, the response (% of control binding) in [9] was 45.6% (active).
In the case of `Fc1cc(F)c2nc(Nc3nc4c(F)cccc4s3)sc2c1`, the RGS16–Galpha-o binding response in [1] came out at 192%. For the same molecule, in assay [2], the RGS19–Galpha-o binding response is -2.22%. Moreover, in assay [3], the RGS4–Galpha-o binding response is 110% (active). Moreover, the RGS7–Galpha-o binding response in [4] stood at 112%. The RGS8–Galpha-o binding response in assay [5] turned out to be 122%. Further, the inhibition in assay [6] is 0% (inactive). The binding response (% of control) in assay [7] and in assay [10] was 103% (inactive) in each case. For the same molecule, the figures for the response (percent of control binding) in assay [8] and in [11] were 103% (inactive) and 107% (inactive), respectively. Also, the response (% of control binding) in assay [9] was 103% (inactive).
Turning to `O=C(Nc1cccc(F)c1)c1coc(=O)c(Br)c1`, the RGS16–Galpha-o binding response in assay [1] is 100%. In [2], the RGS19–Galpha-o binding response came to 108%. Besides, the RGS4–Galpha-o binding response in assay [3] is 83.8% (active). For the same molecule, in assay [4], the RGS7–Galpha-o binding response turned out to be 45.3%. The molecule also gave an RGS8–Galpha-o binding response in assay [5] of 80.8%. The inhibition in assay [6] was -1.3% (inactive). The binding response (% of control) in [7] is 110% (inactive); in assay [10] it was 103% (inactive). The response (percent of control binding) in [8] was 105% (inactive); in assay [11], 118% (inactive). For the same molecule, the response (% of control binding) in assay [9] is 109% (inactive).
With `CCN(CC)c1ccc(/C=C(\C#N)C(=O)c2ccc(Br)cc2)cc1`, the GTP binding signal, raw median fluorescence (lower = inhibition) (MCF (arbitrary fluorescence units)) in assay [12] came out at 0.
For the molecule `Cc1ccc(OCC(O)CN2CCN(CC(O)COc3ccc(C)cc3Cl)CC2)c(Cl)c1` (stereo unspecified), the RGS16–Galpha-o binding response in [1] was found to be 367%. In assay [2], the RGS19–Galpha-o binding response was determined as 114%. Moreover, in [3], the RGS4–Galpha-o binding response is 139% (active). For the same molecule, the RGS7–Galpha-o binding response in assay [4] turned out to be 127%. The molecule further returned an RGS8–Galpha-o binding response in assay [5] of 165%.
In the case of `CCOC(=O)C1=C(c2ccccc2)N=C2SCC(=O)N2C1c1ccc(O)c(OC)c1` (stereo unspecified), the RGS16–Galpha-o binding response in [1] is 222%. For the same molecule, the RGS19–Galpha-o binding response in assay [2] was -290%. For the same molecule, in [3], the RGS4–Galpha-o binding response is 121% (active). The RGS7–Galpha-o binding response in assay [4] was found to be 122%. The RGS8–Galpha-o binding response in assay [5] was 144%. For the same molecule, in assay [6], the inhibition is 0% (inactive). Also, the binding response (% of control) in assay [7] is 109% (inactive); in assay [10], 106% (inactive). The figures for the response (percent of control binding) in assay [8] and in assay [11] were 108% (inactive) and 104% (inactive), respectively. In addition, the response (% of control binding) in [9] was 110% (inactive).
As to `COc1ccc(-n2c(SCC(=O)OC(C)C)nnc2-c2ccccn2)cc1`, the RGS16–Galpha-o binding response in assay [1] came out at 242%. Also, in assay [2], the RGS19–Galpha-o binding response is 103%. Further, the RGS4–Galpha-o binding response in assay [3] was 106% (active). For the same molecule, the RGS7–Galpha-o binding response in assay [4] was 101%. In [5], this molecule showed an RGS8–Galpha-o binding response of 134%. Also, the inhibition in assay [6] is -1.2% (inactive). Further, the figures for the binding response (% of control) in assay [7] and in [10] were 99.1% (inactive) and 97.2% (inactive), respectively. For the same molecule, the response (percent of control binding) in assay [8] was 96.9% (inactive); in assay [11], 60.1% (inactive). Besides, the response (% of control binding) in [9] is 93.3% (inactive).
